Among the data in the supplement of paper PMC6555819 are PBM binding z-score values, retold here.

Assay in all cases: PBM binding z-score (relative to random genomic background probes); higher = stronger binding; sequences stand for … in GC…GCGATTGACAGCGTAGAATGAAGG
Assay [1] has as its system RARb homodimer (NR concentration 270 nM). An outline of the steps: (§1)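 Binding z-scores take random background probes as their reference. They come from custom Agilent 4×180K protein-binding microarrays incubated 1 h with ligand-free nuclear receptor dimers, with antibodies against each partner (one per run) detecting binding. Scanned fluorescence was regression-normalized.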

Assay [2] has as its system RARg:RXRa (NR concentration 270 nM, RXRa partner concentration 90 nM). An outline of the steps:
as §1

Assay [3] deals with RARg homodimer (NR concentration 270 nM). An outline of the steps: as §1
The test system of assay [4] is RXRa DBDmut IVT, anti-RXR (DBD mutation: RXRa K156A/R161A, NR concentration 90 nM). A digest of the protocol: as §1
The test system of assay [5] is RXRa homodimer (NR concentration 180 nM). A digest of the protocol:
as §1

Assay [6] has as its system THRa:RXRa (NR concentration 90 nM, RXRa partner concentration 90 nM). An outline of the steps: as §1
Assay [7] has as its system THRa homodimer (NR concentration 90 nM). An outline of the steps:
as §1

Assay [8] has as its system VDR homodimer (NR concentration 270 nM). A digest of the protocol: as §1

In the case of TATACAGGGTCAAAGGACAGAGTACGAATGTCGA, the PBM binding z-score in assay [1] turned out to be 3.47; in assay [2] it was 5.29; in assay [3], 5.03; in assay [4], 3.17; in assay [5], 6.26; in assay [6] it was 3.7. The PBM binding z-score in assay [7] stood at 1.21; in assay [8], 2.76.

CGTCCAGGGTCAAAGGTCAGTGAAGAGATGACGG: the PBM binding z-score in assay [1] worked out at 5.11; in assay [2], 8.3; in assay [3], 7; in assay [4], 2.98; in assay [5], 9.93; in assay [6], 4.54. In addition, the PBM binding z-score in assay [7] was 1.48; in assay [8], 3.04.

Turning to GCTACTGGGGCATCAGCAGGTTACCATAACTTAA, the PBM binding z-score in assay [1] turned out to be 0.946; in assay [2] it was 0.791; in assay [3], 0.586; in assay [4] it was 0.403; in assay [5] it was 0.169; in assay [6] it was 1.09. Also, the PBM binding z-score in assay [7] was 0.00611; in assay [8], -0.67.

With ATCTCAAGGTAAAGTTCAGTGAAAGATCGATAGA, the PBM binding z-score was 2.72 in assay [1]; 2.43 in assay [2]; 2.96 in assay [3]; 1.69 in assay [4]; 1.76 in assay [5]; 1.78 in assay [6]. Besides, the results for the PBM binding z-score in assay [7] and in assay [8] were 0.667 and 2.24, respectively.

Turning to TTACCAAGGTGAGCTGAGGTCGTTTATCCAACTC, the PBM binding z-score came to 1.47 in assay [1]; 1.08 in assay [2]; 0.862 in assay [3]; 0.292 in assay [4]; 1.27 in assay [5]; 4.58 in assay [6]. In addition, the PBM binding z-score in assay [7] was found to be 2.09; in assay [8], 2.23.

For CGAACTAGGTCATTCACAGGACAGTGAATAGTAA, the PBM binding z-score in assay [1] was 2.81; in assay [2], 4.97; in assay [3], 4.43; in assay [4], 2.48; in assay [5] it was 2.55; in assay [6], 2.91. The PBM binding z-score in assay [7] was 0.979; in assay [8] it was 1.29.

As to ATCTCTAGGTAAAGTTCAGTTAAAGATCGATAGA, the PBM binding z-score in assay [1] is 2.73; in assay [2] it was 1.65; in assay [3] it was 2.5; in assay [4], 1.68; in assay [5], 1.5; in assay [6], 1.47. Besides, the PBM binding z-score is 0.842 in assay [7] and 2.04 in assay [8].

As for CCTATTAGTTGACTATAAGGGCAACCGAAGCTCG, the PBM binding z-score turned out to be 1.42 in assay [1]; 1.15 in assay [2]; 0.934 in assay [3]; 0.543 in assay [4]; 0.351 in assay [5]; 1.79 in assay [6]. The PBM binding z-score in assay [7] is 0.969; in assay [8] it was 0.425.

For ATCTCTAGGTAAAGATAGTACAGTGAATGCAAAT, the PBM binding z-score is 0.0852 in assay [1]; 0.268 in assay [2]; 0.707 in assay [3]; -0.147 in assay [4]; 0.301 in assay [5]; 0.452 in assay [6]. The results for the PBM binding z-score in assay [7] and in assay [8] were 0.0174 and 0.54, respectively.

As for TGAATGAGGCTATAAGATCAGGGAACGTTGCAAA, the PBM binding z-score in assay [1] was -0.742; in assay [2], -0.102; in assay [3] it was 0.256; in assay [4] it was -1.09; in assay [5] it was -0.0491; in assay [6], -0.134. The PBM binding z-score in assay [7] is -0.324; in assay [8], -0.554.

Turning to ATCTCTAGGTAGAGATAGTTCAGTGAATGCAAAT, the PBM binding z-score in assay [1] is 0.368; in assay [2], 0.166; in assay [3], 0.357; in assay [4], -0.163; in assay [5], 0.115; in assay [6] it was 0.148. Further, the results for the PBM binding z-score in assay [7] and in assay [8] were -0.22 and 0.338, respectively.

Take GTACCAAGGTGAAAAGGTCGTTGATGAGTAGGCG: the PBM binding z-score is 3.49 in assay [1]; 4.66 in assay [2]; 2.59 in assay [3]; 0.369 in assay [4]; 3.57 in assay [5]; 2.58 in assay [6]. In addition, the figures for the PBM binding z-score in assay [7] and in assay [8] were 0.7 and 1.7, respectively.

As to ATACCAAGGCGATCGTGAGGTCGTTGATACTAAC, the PBM binding z-score in assay [1] was 0.905; in assay [2], 0.636; in assay [3] it was 0.0519; in assay [4], 0.303; in assay [5], 0.794; in assay [6] it was 2.26. The figures for the PBM binding z-score in assay [7] and in assay [8] were 1.5 and 1.85, respectively.

For TGTCAAAGTTCAAAGGTAAGGTAAGTATCCACAC, the PBM binding z-score in assay [1] was found to be 3.83; in assay [2], 6.22; in assay [3], 6.55; in assay [4], 4.48; in assay [5], 7.16; in assay [6], 3.5. Also, the PBM binding z-score in assay [7] was 0.924; in assay [8] it was 4.14.
